# In article PMC5540273 (PLoS ONE, 2017):
# How the values were obtained:
# Settings in all cases: concentration: 1 μM, replicates: in singlicate; n = 1
# [1] = tested on: BLK
# [2] = tested on: BMPR1A
# [3] = tested on: BMPR1B
# [4] = tested on: BMPR2
# [5] = tested on: BMX
# [6] = tested on: BRAF
# [7] = tested on: T1, BRK
# T1 construct: gene PTK6
# [8] = tested on: BRSK1
# [9] = tested on: BRSK2
# [10] = tested on: BTK
# [11] = tested on: BUB1
# [12] = tested on: CAMK1B
# [13] = tested on: CAMK1D
# [14] = tested on: CAMK1G
# [15] = tested on: CAMK1
# [16] = tested on: CAMK2A
# [17] = tested on: CAMK2B
# [18] = tested on: CAMK2D
# [19] = tested on: CAMK2G
# [20] = tested on: CAMK4
# 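Also: KINOMEscan kinase panel screen.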
SMILES,%Inh [1] [%],%Inh [2] [%],%Inh [3] [%],%Inh [4] [%],%Inh [5] [%],%Inh [6] [%],%Inh [7] [%],%Inh [8] [%],%Inh [9] [%],%Inh [10] [%],%Inh [11] [%],%Inh [12] [%],%Inh [13] [%],%Inh [14] [%],%Inh [15] [%],%Inh [16] [%],%Inh [17] [%],%Inh [18] [%],%Inh [19] [%],%Inh [20] [%]
O=C(NOCC1CC1)c1ccc(F)c(F)c1Nc1ccc(I)cc1Cl,0,0,0,0,0,0,0,0,0,0,0,0,0,0,0,0,0,0,0,32
NS(=O)(=O)CCc1cccc(Nc2nccc(-c3c(-c4cccc(NC(=O)c5c(F)cccc5F)c4)nn4ccccc34)n2)c1 [GSK336735],99.7,0,0,0,94.6,89,96,8,20,94.6,77,0,29,0,53,0,0,4,14,0
O=C(c1ccc(-c2cc(-c3c[nH]nc3-c3ccccn3)ccn2)cc1)N1CCOCC1 [GW812171],0,0,11,16,0,32,0,0,10,0,20,0,21,0,14,0,0,0,0,0
O=c1cc(N2CCOCC2)nc2n(Cc3cccc(Cl)c3Cl)c(C3CC3)nn12 [GSK2358994],0,15,0,13,19,0,0,3,0,0,0,0,0,5,0,25,10,18,0,5
Cc1cn2c(=O)cc(N3CCOCC3)nc2n1Cc1cccc(Cl)c1Cl [GSK2334006],37,19,0,0,10,15,5,14,0,0,4,40,14,30,12,0,0,10,32,0
O=c1cc(N2CCOCC2)nc2n(Cc3cccc(F)c3)ccn12 [GSK2297430],32,0,0,0,12,6,23,0,0,0,0,4,15,0,4,0,0,0,13,11
CN1c2ccc(NCc3ccc(F)cc3)cc2-c2c(cnn2C)S1(=O)=O,0,0,1,0,0,17,0,0,0,0,0,0,0,0,0,0,0,3,15,22
O=C(NCCNc1ccnc(Nc2ccc(F)cc2)n1)Nc1ccccc1F [GSK1379880],6,0,0,0,0,0,6,0,0,0,31,0,0,0,0,0,0,0,0,0
Fc1ccc(-c2ncn(CCCN3CCOCC3)c2-c2cccnc2)cc1 [SB-211743],16,0,0,16,0,2,0,0,4,0,4,0,0,0,0,0,0,0,0,14
Cc1nnc(-c2ccc(C)c(-c3ccc(C(=O)Nc4ccc(NS(C)(=O)=O)cc4)cc3)c2)o1 [GW702865],14,0,0,9,16,0,3,9,0,40,35,10,2,0,4,0,1,0,0,0
